# Measured values published in PubChem BioAssay (Tox21).
# “And” between values parts separate entries of the source, which are not always exact repeats. Identical values can stand only once. Inconclusive results are not listed. Where a call stands in place of a potency, no number is given. Where a structure was tested more than once in an assay, its records may differ in their call. The source made the active and inactive calls. Calls follow the shape of the dose curve; as a rule, active = well fitted cell-killing curve with a large enough effect in the repeat runs; inconclusive = weak or mixed curves; inactive = flat fitted curve, though single readings scatter.
# Assay: qHTS RealTime-Glo MT Cell Viability Assay in HepG2 cells - 16 hour (AID 1224885); also: nearly all actives have a fitted effect of over 50% in size
# Details: RealTime-Glo luminescence; series mostly up to 76.8 µM; activity change, negative = cytotoxic: at the top concentration
# Method in brief: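 Real-time, nonlytic viability: 600 HepG2 cells/well mixed with NanoLuc enzyme plus prosubstrate; 5 h settle, compound (DMSO) added by pintool; luminescence monitored over 40 h at 37 C.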
# Potency is read from the fitted curve at half-maximal effect.
Compound,Potency,"activity change, negative = cytotoxic"
S=c1[nH]c2ccccc2[nH]1,inactive,–
CCCCC(C#N)(Cn1cncn1)c1ccc(Cl)cc1 (stereo not drawn),inactive,–
O=P(OCCCl)(OCCCl)OCCCl,inactive,–
COc1ccc(O)c(C(C)(C)C)c1,inactive,–
CC(C)Nc1nc(Cl)nc(NC(C)C)n1,inactive,–
COP(=S)(OC)Oc1ccc(Sc2ccc(OP(=S)(OC)OC)cc2)cc1,inactive,–
Brc1ccc(Br)cc1,inactive,–
OC(c1ccc(Cl)cc1)(c1cncnc1)c1ccccc1Cl (stereo not drawn),39.6 µM (active),–
ClCc1ccccn1,inactive,–
C[C@]12CCC(=O)C=C1CC[C@@H]1[C@@H]2CC[C@@]2(C)[C@H]1CC[C@]2(C)O,–,-4.05% [at 35.3 µM] (inactive)
COP(=S)(OC)SCn1nnc2ccccc2c1=O,inactive,–
CC(C)(c1ccc(OCC2CO2)cc1)c1ccc(OCC2CO2)cc1 (stereo not drawn),inactive,–
CCOP(=O)(O)OCC (tested in a mixture with another compound),inactive and 48.6 µM (active),–
CSc1nc(NC(C)C)nc(NC(C)C)n1,inactive,–
CC1(C)C(C(=O)OC(C#N)c2cccc(Oc3ccccc3)c2)C1(C)C (stereo not drawn),inactive,–
CCCCOCC1CO1 (stereo not drawn),inactive,–
CNC(=O)Oc1cccc2c1OC(C)(C)C2,inactive,–
CNC(=S)S,inactive,–
Cc1ccc(N=CN(C)C=Nc2ccc(C)cc2C)c(C)c1,inactive,–

Compound,Potency,"activity change, negative = cytotoxic"
CC(C)=CC1C(C(=O)OCc2cccc(Oc3ccccc3)c2)C1(C)C (stereo not drawn),inactive,–
O=C1C(Cl)=C(Cl)C(=O)c2ccccc21,21.9 µM (active) and 6.92 µM (active),–
CCOP(=S)(OCC)SCSC(C)(C)C,inactive,–
OCCOCCO,inactive,–
COc1ccc(C=O)cc1OC,inactive,–
CCCCSP(=O)(SCCCC)SCCCC,inactive,–
Cn1c(-c2ccccc2)cc(-c2ccccc2)[n+]1C,inactive,–
Cc1cccc(N=Nc2ccc(N(C)C)cc2)c1,–,-17.5% (inactive)
C=CC(Cl)CCl (stereo not drawn),inactive,–
CC(C)(C#N)N=NC(C)(C)C#N,inactive,–
CCCCOCCOC(C)=O,inactive,–
O=[N+]([O-])c1ccc(Nc2ccccc2)cc1,–,-19% (inactive)
C=C(C)C#N,inactive,–
N#CCCCCC#N,inactive,–
CS(=O)(=O)NC(=O)c1cc(Oc2ccc(C(F)(F)F)cc2Cl)ccc1[N+](=O)[O-],inactive,–
CCC[CH2][Sn]([Cl])([CH2]CCC)[CH2]CCC,2.19 µM (active) and 692 nM (active),–
CCOP(=S)(OCC)OP(=S)(OCC)OCC,inactive,–
O=S(=O)(O)C(F)(F)C(F)(F)C(F)(F)C(F)(F)C(F)(F)C(F)(F)C(F)(F)C(F)(F)F,inactive,–
N#CC(c1ccccc1)c1ccccc1,inactive,–
